Test [1] can be described thus: A549 cell viability effects, profiling panel, calcein-AM fluorescence, 48 h, basal (AID 1162). Also: test concentration not given here. Particulars: higher = more signal.
The nature of test [2]: adipocyte viability effects, profiling panel, cell-based, 3T3-L1 adipocytes, calcein-AM fluorescence, 48 h, basal (AID 1163). Also: test concentration not given here. The settings on record: 3T3-L1 adipocytes viability, higher = more signal.
The nature of test [3]: HepG2 cell viability effects, profiling panel, calcein-AM fluorescence, 48 h, basal (AID 1164). Also: test concentration not given here. The settings on record: higher = more signal.
The nature of test [4]: MM1S cell viability effects, profiling panel, calcein-AM fluorescence, 48 h, basal (AID 1165).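 Also: viability of MM1S multiple myeloma cells under basal unstimulated conditions; test concentration not given here.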 Particulars: higher = more signal.
The nature of test [5]: basal RPMI8226 viability, no added stimulus, profiling panel, cell-based, calcein-AM fluorescence, 48 h, PK04 Diversity Set (AID 1166).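 Also: cells grown under basal conditions without added stimulus; test concentration not given here.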 The settings on record: RPMI8226 myeloma viability, higher = more signal.
Test [6] can be described thus: basal HepG2 mitochondrial membrane potential changes, profiling panel, cell-based, JC-1 fluorescence, 24 h, 100 nL compound (AID 1167). Also: test concentration not given here. The settings on record: higher = more signal.
Test [7] is described as follows: basal 3T3-L1 adipocyte mitochondrial potential changes, profiling panel, cell-based, JC-1 fluorescence, 3T3-L1 adipocytes, 24 h, 100 nL compound (AID 1168). Also: test concentration not given here. The settings on record: JC-1 mitochondrial fluorescence, higher = more signal, called active from +8 up or from −8 down.
Test [8] can be described thus: basal RPMI8226 mitochondrial membrane potential changes, profiling panel, cell-based, JC-1 fluorescence, 24 h, 100 nL compound (AID 1169). Also: test concentration not given here. Particulars: RPMI8226 myeloma, JC-1 mitochondrial potential fluorescence, higher = more signal.
A short description of test [9]: basal MM1S mitochondrial membrane potential changes, profiling panel, cell-based, JC-1 fluorescence, 24 h, 100 nL compound (AID 1170). Also: test concentration not given here. Particulars: higher = more signal.
Test [10] is described as follows: A549 lung cancer cell viability effects, profiling panel, resazurin fluorescence, 24 h, PK04 Diversity Set (AID 1171). Also: test concentration not given here. The settings on record: higher = more signal, called active from +8 up or from −8 down. Background: Alamar Blue is a resazurin reagent that responds to reducing activity.
Test [11] is described as follows: HepG2 liver cancer cell viability effects, profiling panel, resazurin fluorescence, 24 h, PK04 Diversity Set (AID 1172). Also: test concentration not given here. Particulars: higher = more signal.
The nature of test [12]: basal S. cerevisiae growth modulation, no modifier, primary screen, OD600, strain BY4716, 24 h, basal condition (AID 1173). Particulars: OD600, 24 h, higher = more signal, called active from +8 up or from −8 down.
A short description of test [13]: MM1S myeloma cell viability, profiling panel, resazurin fluorescence, basal, 24 h, PK04 Diversity Set (AID 1174).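 Also: MM1S multiple myeloma cell line; test concentration not given here.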 Particulars: higher = more signal, called active from +8 up or from −8 down.
Test [14] concerns the target Dihydroorotate dehydrogenase (quinone), mitochondrial (Plasmodium falciparum (isolate 3D7)) (UniProt Q08210). Description: PfDHODH enzyme inhibitors, primary screen, biochemical, C-terminal His tag, absorbance 600 nm (AID 1175).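 Also: recombinant parasite enzyme with a five histidine tag at its C terminus; test concentration not given here.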 Particulars: DCIP absorbance 600 nm, higher = more signal, called active from +8 up or from −8 down.
The nature of test [15]: P. aeruginosa biofilm formation inhibitors, primary screen, strain PAO1, LB-PBS medium, absorbance 600 nm (AID 1176). Also: test concentration not given here. The settings on record: P. aeruginosa PAO1 growth/biofilm, A600, 12 h; higher = more signal.
Test [16] in a line: S. cerevisiae RM11-1a growth modifiers, primary screen, strain RM11-1a, OD600, basal, 24 h (AID 1177).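 Also: cultures grown under basal conditions with no added stressor; test concentration not given here.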 Particulars: OD600, 24 h, higher = more signal, called active from +8 up or from −8 down.
Test [17] is described as follows: E. coli acrAB mutant growth effects, primary screen, E. coli filamentation inducers, strain DRC39, OD650, 24 h (AID 1178).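 Also: growth measured as culture turbidity by optical density at 650 nm; test concentration not given here.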 Particulars: higher = more signal, called active from +8 up or from −8 down.
Test [18] is described as follows: E. coli acrAB mutant growth effects, primary screen, E. coli filamentation inducers, strain DRC39, OD650, 48 h (AID 1179).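 Also: screen aims at cell division blockers that make cells filament.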 Particulars: E. coli DRC39 delta-acrAB growth, higher = more signal, called active from +8 up or from −8 down.
The nature of test [19]: RPMI8226 myeloma cell viability, profiling panel, resazurin fluorescence, basal, 24 h, PK04 Diversity Set (AID 1180).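 Also: RPMI8826 multiple myeloma cell line at 5000 cells per well; test concentration not given here.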 The settings on record: higher = more signal.
Test [20] concerns the target E3 ubiquitin-protein ligase XIAP (Homo sapiens) (UniProt P98170). Description: XIAP binders, primary screen, biophysical, small-molecule microarray, fluorescence 635 nm (AID 1181).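 Also: score merges 667 nm emission and signal to noise over triplicate slides.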 Particulars: small-molecule microarray binding, higher = more signal.

Active and inactive are the calls of the source. Unless noted, no rule for the calls is given here.

Chain of Dihydroorotate dehydrogenase (quinone), mitochondrial (Plasmodium falciparum (isolate 3D7)) (Q08210 whole entry, looked up): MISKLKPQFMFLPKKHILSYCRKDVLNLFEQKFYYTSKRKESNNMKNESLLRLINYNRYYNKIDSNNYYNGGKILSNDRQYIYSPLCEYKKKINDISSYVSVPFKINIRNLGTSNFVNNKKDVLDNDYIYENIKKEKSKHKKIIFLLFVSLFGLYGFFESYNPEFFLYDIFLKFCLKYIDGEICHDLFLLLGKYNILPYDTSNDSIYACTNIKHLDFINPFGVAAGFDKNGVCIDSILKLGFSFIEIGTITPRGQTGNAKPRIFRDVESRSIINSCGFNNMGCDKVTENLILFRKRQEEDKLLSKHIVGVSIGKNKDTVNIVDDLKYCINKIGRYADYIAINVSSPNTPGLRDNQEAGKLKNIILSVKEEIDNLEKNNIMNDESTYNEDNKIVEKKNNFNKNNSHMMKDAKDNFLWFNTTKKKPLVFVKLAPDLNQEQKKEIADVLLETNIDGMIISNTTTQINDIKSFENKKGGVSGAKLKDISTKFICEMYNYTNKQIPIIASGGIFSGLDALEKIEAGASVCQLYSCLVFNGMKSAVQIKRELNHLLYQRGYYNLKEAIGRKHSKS
Chain of E3 ubiquitin-protein ligase XIAP (Homo sapiens) (P98170 whole entry, looked up): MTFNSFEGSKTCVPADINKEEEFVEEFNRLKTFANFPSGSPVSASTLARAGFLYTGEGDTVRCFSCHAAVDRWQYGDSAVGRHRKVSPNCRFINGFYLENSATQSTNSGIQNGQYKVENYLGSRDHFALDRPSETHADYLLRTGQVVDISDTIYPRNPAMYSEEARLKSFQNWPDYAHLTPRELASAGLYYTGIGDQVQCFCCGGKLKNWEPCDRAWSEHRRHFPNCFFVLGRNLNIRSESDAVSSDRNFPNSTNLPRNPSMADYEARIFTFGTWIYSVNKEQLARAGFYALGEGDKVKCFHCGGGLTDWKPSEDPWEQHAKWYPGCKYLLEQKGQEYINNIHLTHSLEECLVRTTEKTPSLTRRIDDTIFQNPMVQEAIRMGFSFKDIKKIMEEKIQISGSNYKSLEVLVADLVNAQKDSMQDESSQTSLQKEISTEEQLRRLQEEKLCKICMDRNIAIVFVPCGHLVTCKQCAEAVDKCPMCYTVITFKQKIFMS

As to `CCOC(=O)C[C@H]1[C@H](OC(=O)Cc2ccc3c(c2)OCO3)[C@@H](NC(=O)c2ccc3ccccc3n2)c2cc(OCCCO)ccc2N1C(=O)c1ccccc1`, the z-score in [1] was 0.776; in test [2], 0.288; in test [3] it was 0.731; in test [4], 0.26; in test [5] it was -1.09; in test [6], 2.52. Further, the z-score in [7] is 0.0925 (inactive); in test [8] it was -0.169; in test [9] it was -1.07; in [10], 0.231 (inactive); in test [11], 0.374; in test [12], -0.407 (inactive). Moreover, the z-score in test [13] is -1.51 (inactive); in test [15] it was -0.325 (inactive); in test [16] it was 0.946 (inactive); in test [17], -0.247 (inactive); in test [18], 0.208 (inactive); in test [19], -0.139. In addition, the composite z-score is -0.32 (inactive) in test [14] and 0.134 in test [20].
Take `CCOC(=O)C[C@H]1[C@H](OC(=O)c2ccccc2-c2ccccc2)[C@@H](NC(=O)c2ccc3ccccc3c2)c2cc(OCCCO)ccc2N1C(=O)c1ccccc1`: the z-score in test [1] is 0.065; in test [2] it was 0.257; in test [3] it was -0.336; in [4], -0.306; in test [5], -0.604; in test [6], 0.579. Moreover, the z-score is 0.633 (inactive) in [7]; -0.25 in test [8]; 0.171 in test [9]; -0.385 (inactive) in [10]; -0.655 in [11]; 0.264 (inactive) in test [12]. For the same molecule, the z-score was 0.0324 (inactive) in [13]; -0.341 (inactive) in test [15]; 0.874 (inactive) in test [16]; 0.547 (inactive) in test [17]; 0.203 (inactive) in test [18]; 0.225 in test [19]. Also, the values for the composite z-score in [14] and in [20] were 0.198 (inactive) and -0.0988, respectively.
For `CCOC(=O)C[C@H]1[C@H](OC(=O)Cc2ccc3c(c2)OCO3)[C@@H](NC(=O)C2CCCCC2)c2cc(OCCCO)ccc2N1C(=O)c1ccccc1`, the z-score is 1.99 in test [1]; -0.193 in test [2]; -0.0568 in [3]; 0.567 in test [4]; -0.354 in [5]; 1.69 in test [6]. In addition, the z-score in test [7] was 0.247 (inactive); in [8] it was 0.0348; in [9], 0.137; in test [10], 0.745 (inactive); in test [11] it was -0.215; in [12] it was 0.149 (inactive). For the same molecule, the z-score in test [13] is 0.327 (inactive); in test [15] it was 0.407 (inactive); in [16] it was 0.0834 (inactive); in test [17] it was 1.39 (inactive); in test [18], 1.37 (inactive); in test [19], 0.3. Further, the values for the composite z-score in [14] and in test [20] were 0.108 (inactive) and -0.173, respectively.
`C=C(COC)/C(=C/C[C@H](OC(=O)c1ccncc1)c1ccc(CO)o1)c1cnc2ccccc2c1`: the z-score in [1] was 0.349; in [2] it was -0.474; in test [3] it was -0.439; in test [4], -1.41; in test [5], -0.366; in [6], -1.06. The z-score in test [7] is -0.582 (inactive); in [8], 0.178; in test [9], -0.592; in test [10] it was -0.319 (inactive); in test [11] it was -0.338; in test [12], 0.107 (inactive). For the same molecule, the z-score is -0.117 (inactive) in [13]; 0.449 (inactive) in test [15]; 0.158 (inactive) in [16]; -0.305 (inactive) in test [17]; -0.343 (inactive) in test [18]; 0.0987 in [19]. The composite z-score in test [14] was -7.5 (inactive); in test [20], -0.121.
As for `[N-]=[N+]=Nc1ccccc1C[C@@]1(C(=O)N2CCOCC2)N=C(c2ccc(OCCCO)cc2)O[C@@H]1c1ccccc1`, the z-score is 0.239 in test [1]; -0.231 in test [2]; 1.01 in test [3]; -1.92 in test [4]; -2.57 in test [5]; 1.02 in test [6]. For the same molecule, the z-score in [7] was 0.752 (inactive); in test [8] it was -1.23; in test [9], -0.324; in [10] it was -1.07 (inactive); in test [11], -0.339; in test [12], -1.76 (inactive). Besides, the z-score in [13] is -0.967 (inactive); in test [15], 0.413 (inactive); in test [16], -0.0584 (inactive); in test [17], 0.37 (inactive); in [18], -0.0378 (inactive); in test [19], -0.0984. For the same molecule, the composite z-score in [14] is -0.132 (inactive); in test [20], -0.09.
On to `C=CCC(OC(C)=O)[C@@H]1[C@@H](N(Cc2ccc(-c3cccc(C(F)(F)F)c3)o2)C(=O)Cc2ccc(OC)cc2)c2cc(OCCCO)ccc2N1C(=O)c1ccc(-c2ccccc2)cc1` (stereo not given in full), for which the z-score in [1] is 0.095; in test [2], 0.647; in [3], 0.926; in test [4] it was -0.681; in test [5] it was -1.93; in test [6], 3.55. For the same molecule, the z-score in test [7] is -0.645 (inactive); in test [8], 0.498; in test [9], 0.504; in test [10], -1.71 (inactive); in test [11], -1.35; in test [12], -0.0331 (inactive). The z-score was -0.0666 (inactive) in test [13]; -0.24 (inactive) in [15]; 0.0869 (inactive) in test [16]; -0.165 (inactive) in test [17]; -0.555 (inactive) in [18]; -0.197 in [19]. Further, the composite z-score in test [14] is 0.821 (inactive); in [20], 0.125.
Regarding `C=C[C@H](C)[C@H](OC(=O)Nc1ccc(SC)cc1)c1ccc(OCCO)cc1`, the z-score in [1] is 0.0889; in test [2], 0.954; in test [3] it was -0.47; in test [4], -0.889; in test [5], -2.41; in [6] it was -2.67. In addition, the z-score is 0.508 (inactive) in test [7]; -0.781 in test [8]; -0.72 in test [9]; -1.48 (inactive) in [10]; -0.551 in test [11]; -2.49 (inactive) in test [12]. Besides, the z-score in test [13] was -0.547 (inactive); in test [15] it was 1.15 (inactive); in test [16], 0.116 (inactive); in [17] it was -0.576 (inactive); in test [18] it was -0.435 (inactive); in test [19], -0.274. The composite z-score in [14] is -0.985 (inactive); in test [20] it was 0.133.
Turning to `COc1ccc(CCNC(=O)[C@@]2(Sc3ccc(C)cc3)CC(=O)N(Cc3ccccc3C(F)(F)F)[C@@H]2c2ccc(CO)cc2I)cc1`, the z-score was 0.751 in test [1]; -0.178 in [2]; -0.253 in [3]; -2.41 in [4]; -2.36 in [5]; -1.03 in test [6]. The z-score in test [7] is -0.322 (inactive); in test [8] it was -0.714; in [9], -0.841; in test [10], 0.956 (inactive); in test [11], 0.267; in test [12] it was -5.78 (inactive). For the same molecule, the z-score in test [13] was -2.05 (inactive); in [15], -0.171 (inactive); in [16], -1.77 (inactive); in [17] it was 0.0424 (inactive); in [18] it was 0.189 (inactive); in test [19] it was -1.72. Moreover, the composite z-score in [14] was -1.6 (inactive); in test [20], 0.1.
In the case of `O[C@@H](Cc1ccccc1)[C@@H](/C=C/C1CC1)N(CC#Cc1ccccc1)Cc1ccccc1Br`, the z-score in [1] is -0.049; in test [2], -0.667; in [3] it was -0.258; in [4] it was 0.0144; in [5], -0.353; in [6], -1.79. The z-score is -0.344 (inactive) in test [7]; -0.44 in test [8]; -0.571 in [9]; 1.62 (inactive) in [10]; 1.67 in test [11]; 0.365 (inactive) in test [12]. Further, the z-score was 1.14 (inactive) in test [13]; -0.59 (inactive) in [15]; 1.43 (inactive) in test [16]; -0.419 (inactive) in test [17]; -0.232 (inactive) in test [18]; 2.14 in test [19]. The results for the composite z-score in test [14] and in test [20] were 0.63 (inactive) and 0.339, respectively.

The values are drawn from PubChem BioAssay.
